Results published in PubChem BioAssay AID1159580 (chemical genetic matrix, 2015).
Values joined by “and” are separate entries in the source; they are usually repeats but may differ in a detail not shown here. Equal entries are not always repeated. Screen size: about 5,500 compounds; about 2,000 (36%) were called active. Roughly 18% stayed inconclusive and do not appear here. No stated cut-off is given here; in the data, active means normalized growth mostly below about 0.91 (no sharp cut-off); inconclusive means no clear call, values can overlap the other calls; inactive means mostly above about 0.92. The list shows a part of the results.

Assay: chemical genetic growth profiling, strain panel (AID 1159580);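 further: tested at 20 µM; growth read once vehicle control cultures reached saturation at 30 °C; 1 = growth at the plate median or of vehicle wells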
Settings: S. cerevisiae deletion strains, growth OD

Measured: normalized growth

COc1cc2c(cc1OC)C(C)NCC2 (stereo unspecified)
inactive: locus YAL013W, strain DEP1, stronger effect = lower value 0.996 | locus YAL021C, strain ccr4, stronger effect = lower value 0.967 | locus YAL026C, strain drs2, stronger effect = lower value 0.959 | locus YAL030W, strain snc1, stronger effect = lower value 0.985 | locus YBL061C, strain skt5, stronger effect = lower value 0.97 | locus YBR009C, strain hhf1, stronger effect = lower value 0.965 | locus YBR021W, strain FUR4, stronger effect = lower value 0.995 | locus YBR023C, strain chs3, stronger effect = lower value 0.957 | locus YBR171W, strain sec66, stronger effect = lower value 0.958 | locus YBR229C, strain ROT2, stronger effect = lower value 0.995 | locus YBR231C, strain swc5, stronger effect = lower value 0.982 | locus YBR279W, strain paf1, stronger effect = lower value 0.989 | locus YCL011C, strain gbp2, stronger effect = lower value 0.979 | locus YCL016C, strain dcc1, stronger effect = lower value 1 | locus YCL029C, strain bik1, stronger effect = lower value 0.979 | locus YCL069W, strain vba3, stronger effect = lower value 0.962 | locus YCR088W, strain abp1, stronger effect = lower value 0.982 | locus YDL005C, strain med2, stronger effect = lower value 0.976 | locus YDL035C, strain GPR1, stronger effect = lower value 1 | locus YDL040C, strain nat1, stronger effect = lower value 0.984 | locus YDL074C, strain BRE1, stronger effect = lower value 1 | locus YDL101C, strain DUN1, stronger effect = lower value 0.996 | locus YDL185W, strain tfp1, stronger effect = lower value 0.986 | locus YDL192W, strain arf1, stronger effect = lower value 0.98 | locus YDR001C, strain nth1, stronger effect = lower value 0.988 | locus YDR069C, strain doa4, stronger effect = lower value 0.921 | locus YDR101C, strain arx1, stronger effect = lower value 0.979 | locus YDR137W, strain rgp1, stronger effect = lower value 0.977 | locus YDR150W, strain NUM1, stronger effect = lower value 1.01 | locus YDR159W, strain sac3, stronger effect = lower value 0.927 | locus YDR162C, strain NBP2, stronger effect = lower value 1.02 | locus YDR195W, strain ref2 0.963 | locus YDR297W, strain sur2, stronger effect = lower value 1 | locus YDR318W, strain mcm21, stronger effect = lower value 0.986 | locus YDR334W, strain swr1, stronger effect = lower value 0.951 | locus YDR335W, strain msn5, stronger effect = lower value 0.971 | locus YDR388W, stronger effect = lower value 0.978 | locus YDR392W, strain spt3, stronger effect = lower value 0.992 | locus YDR502C, strain sam2, stronger effect = lower value 0.981 | locus YEL003W, strain gim4, stronger effect = lower value 0.976 | locus YEL037C, strain rad23, stronger effect = lower value 0.968 | locus YEL061C, strain CIN8 (second series), stronger effect = lower value 0.966 | locus YEL061C, strain CIN8, stronger effect = lower value 0.995 | locus YER015W, strain faa2, stronger effect = lower value 0.976 | locus YER016W, strain bim1, stronger effect = lower value 0.983 | locus YER110C, stronger effect = lower value 0.963 | locus YER111C, strain swi4, stronger effect = lower value 0.959 | locus YER155C, strain BEM2 (second series), stronger effect = lower value 0.985 | locus YER155C, strain BEM2, stronger effect = lower value 0.99 | locus YER167W, strain BCK2, stronger effect = lower value 0.994 | locus YFR010W, strain ubp6, stronger effect = lower value 0.945 | locus YGL078C, strain dbp3, stronger effect = lower value 0.982 | locus YGL086W, strain mad1, stronger effect = lower value 0.982 | locus YGL167C, strain pmr1, stronger effect = lower value 0.969 | locus YGL173C, strain kem1, stronger effect = lower value 0.97 | locus YGL227W, strain vid30, stronger effect = lower value 0.985 | locus YGL240W, strain doc1, stronger effect = lower value 0.986 | locus YGL248W, strain PDE1, stronger effect = lower value 1 | locus YGL253W, strain hxk2, stronger effect = lower value 0.961 | locus YGR078C, strain PAC10, stronger effect = lower value 1.02 | locus YGR135W, strain pre9, stronger effect = lower value 0.959 | locus YGR252W, strain gcn5, stronger effect = lower value 0.996 | locus YHR013C, strain ard1, stronger effect = lower value 0.961 | locus YHR027C, strain rpn1, stronger effect = lower value 0.976 | locus YHR030C, strain SLT2, stronger effect = lower value 0.993 and 1.04 | locus YHR079C, strain IRE1 (second series), stronger effect = lower value 0.979 | locus YHR079C, strain IRE1, stronger effect = lower value 1.03 | locus YHR094C, strain hxt1, stronger effect = lower value 0.985 | locus YHR129C, strain ARP1, stronger effect = lower value 1 | locus YHR142W, strain chs7, stronger effect = lower value 0.988 | locus YHR200W, strain rpn10, stronger effect = lower value 0.98 | locus YIL066C, strain RNR3, stronger effect = lower value 1.02 | locus YIL073C, strain SPO22, stronger effect = lower value 1.02 | locus YIL125W, strain kgd1, stronger effect = lower value 0.981 | locus YIR030C, strain dcg1, stronger effect = lower value 0.976 | locus YJL092W, strain hpr5, stronger effect = lower value 0.936 | locus YJL095W, strain BCK1 (second series), stronger effect = lower value 0.969 | locus YJL095W, strain BCK1, stronger effect = lower value 1.02 and 0.99 | locus YJL115W, strain asf1, stronger effect = lower value 0.951 | locus YJL129C, strain trk1, stronger effect = lower value 0.948 | locus YJL134W, strain LCB3, stronger effect = lower value 0.988 | locus YJL154C, strain vps35, stronger effect = lower value 0.974 | locus YJL164C, strain tpk1, stronger effect = lower value 1.01 | locus YJL166W, strain qcr8, stronger effect = lower value 0.977 | locus YJL168C, strain set2, stronger effect = lower value 0.978 | locus YJL187C, strain SWE1 (second series), stronger effect = lower value 1.01 | locus YJL187C, strain SWE1, stronger effect = lower value 0.961 | locus YJR043C, strain POL32, stronger effect = lower value 1.02 | locus YJR066W, strain TOR1, stronger effect = lower value 0.966 | locus YJR075W, strain HOC1, stronger effect = lower value 1.02 | locus YKL009W, strain mrt4, stronger effect = lower value 0.984 | locus YKL068W, stronger effect = lower value 0.98 | locus YKL085W, strain MDH1 (second series), stronger effect = lower value 1.01 | locus YKL085W, strain MDH1, stronger effect = lower value 1.01 | locus YKL160W, strain elf1, stronger effect = lower value 1.01 | locus YKL190W, strain CNB1, stronger effect = lower value 1 | locus YKR001C, strain vps1, stronger effect = lower value 0.982 | locus YKR026C, strain gcn3, stronger effect = lower value 0.974 | locus YKR091W, strain srl3, stronger effect = lower value 0.987 | locus YLL001W, strain dnm1, stronger effect = lower value 0.977 | locus YLL026W, stronger effect = lower value 0.986 | locus YLL041C, strain sdh2, stronger effect = lower value 0.963 | locus YLR027C, strain aat2, stronger effect = lower value 0.966 | locus YLR039C, strain RIC1, stronger effect = lower value 1.02 | locus YLR058C, strain SHM2, stronger effect = lower value 0.996 | locus YLR102C, strain apc9, stronger effect = lower value 0.991 | locus YLR113W, strain HOG1, stronger effect = lower value 1.01 | locus YLR221C, strain rsa3, stronger effect = lower value 0.989 | locus YLR258W, strain gsy2, stronger effect = lower value 0.978 | locus YLR262C, strain YPT6 (second series), stronger effect = lower value 0.964 | locus YLR262C, strain YPT6, stronger effect = lower value 1.05 | locus YLR268W, strain sec22, stronger effect = lower value 0.987 | locus YLR320W, strain mms22, stronger effect = lower value 0.997 | locus YLR330W, strain CHS5, stronger effect = lower value 0.991 | locus YLR342W, strain FKS1 (second series), stronger effect = lower value 0.999 | locus YLR342W, strain FKS1, stronger effect = lower value 0.982 | locus YLR357W, strain rsc2, stronger effect = lower value 0.94 | locus YLR370C, strain arc18, stronger effect = lower value 0.955 | locus YLR371W, strain rom2, stronger effect = lower value 0.98 | locus YLR384C, strain iki3, stronger effect = lower value 0.996 | locus YLR418C, strain cdc73, stronger effect = lower value 0.98 | locus YML016C, strain PPZ1, stronger effect = lower value 0.988 | locus YML032C, strain rad52, stronger effect = lower value 0.978 | locus YML120C, strain ndi1, stronger effect = lower value 0.989 | locus YML124C, strain tub3, stronger effect = lower value 0.986 | locus YMR058W, strain fet3, stronger effect = lower value 0.972 | locus YMR078C, strain ctf18, stronger effect = lower value 0.981 | locus YMR125W, strain sto1, stronger effect = lower value 0.933 | locus YMR129W, stronger effect = lower value 0.985 | locus YMR205C, strain PFK2, stronger effect = lower value 0.989 | locus YMR223W, strain ubp8, stronger effect = lower value 0.977 | locus YMR231W, strain pep5, stronger effect = lower value 0.964 | locus YMR307W, strain GAS1, stronger effect = lower value 1.03 | locus YNL067W, strain RPL9B, stronger effect = lower value 1.02 | locus YNL071W, strain lat1, stronger effect = lower value 0.981 | locus YNL128W, strain TEP1, stronger effect = lower value 0.998 | locus YNL153C, strain GIM3, stronger effect = lower value 1.02 | locus YNL183C, strain NPR1, stronger effect = lower value 0.974 | locus YNL209W, strain ssb2, stronger effect = lower value 0.976 | locus YNL233W, strain BNI4, stronger effect = lower value 1.02 | locus YNL248C, strain rpa49, stronger effect = lower value 0.955 | locus YNL250W, strain rad50, stronger effect = lower value 0.972 | locus YNL271C, strain bni1, stronger effect = lower value 0.985 | locus YNL298W, strain CLA4, stronger effect = lower value 0.972 | locus YNL307C, strain MCK1, stronger effect = lower value 0.978 | locus YNL322C, strain KRE1 (second series), stronger effect = lower value 0.95 | locus YNR049C, strain mso1, stronger effect = lower value 0.952 | locus YNR052C, strain pop2, stronger effect = lower value 0.974 | locus YOL012C, strain htz1 0.939 | locus YOL147C, strain pex11, stronger effect = lower value 0.989 | locus YOR001W, strain rrp6, stronger effect = lower value 0.951 | locus YOR061W, strain CKA2, stronger effect = lower value 0.992 | locus YOR069W, strain VPS5, stronger effect = lower value 0.987 | locus YOR070C, strain gyp1, stronger effect = lower value 0.986 | locus YOR080W, strain dia2, stronger effect = lower value 0.982 | locus YOR083W, strain WHI5, stronger effect = lower value 1.02 | locus YOR106W, strain vam3, stronger effect = lower value 0.998 | locus YOR136W, strain idh2, stronger effect = lower value 0.976 | locus YOR144C, strain elg1, stronger effect = lower value 0.985 | locus YOR184W, strain ser1, stronger effect = lower value 0.998 | locus YOR231W, strain MKK1, stronger effect = lower value 1.02 | locus YOR265W, strain rbl2, stronger effect = lower value 0.977 | locus YOR270C, strain vph1, stronger effect = lower value 0.949 | locus YOR290C, strain snf2, stronger effect = lower value 0.997 | locus YOR316C, strain cot1, stronger effect = lower value 0.99 | locus YPL051W, strain arl3, stronger effect = lower value 0.972 | locus YPL078C, strain atp4, stronger effect = lower value 1 | locus YPL106C, strain sse1, stronger effect = lower value 0.957 | locus YPL240C, strain hsp82, stronger effect = lower value 0.964 | locus YPL241C, strain CIN2, stronger effect = lower value 1 | locus YPL256C, strain CLN2, stronger effect = lower value 1.03 | locus YPR119W, strain clb2, stronger effect = lower value 0.97 | locus YPR141C, strain kar3, stronger effect = lower value 0.987 | locus YPR163C, strain tif3, stronger effect = lower value 0.994 | locus YPR167C, strain met16, stronger effect = lower value 0.964 | strain wtn01, stronger effect = lower value 0.96
